# Inconclusive results are not listed. Values without a mark were called inactive. Activity calls are given as the source filed them. Calls follow the shape of the dose curve; as a rule, active = well fitted cell-killing curve with a large enough effect; inconclusive = small, poorly fitted or top-dose-only effect; inactive = flat fitted curve, though single readings scatter.
# Test: qHTS of pediatric cancer cell lines to identify multiple opportunities for drug repurposing: Primary screen for control Hh wild type fibroblast cells (AID 1347106); also: nearly all actives have a fitted effect of over 55% in size;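 as to activity change, negative = cytotoxic: a drop in luminescence marks cytotoxicity and a rise apparent proliferation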
# Conditions: Hh wild-type fibroblast viability, CellTiter-Glo luminescence, 48 h; series mostly up to 46 µM; activity change, negative = cytotoxic: at the top concentration
# Source text: Drug repurposing or repositioning has been offered as a strategy for drug development in oncology programs. This approach has special potential for childhood cancers and other rare or orphan diseases, where the expected return on new drug development has been a disincentive to pharmaceuticals.
# In this project we exploit the poly-pharmacology of drugs to discover new indications via phenotypic screening of a panel of 19 well-characterized cell lines derived from solid tumors seen in children and adolescents. The goal is to identify approved drugs with previously unrecognized anticancer properties that has the potential to reveal new mechanisms and biological processes involved in carcinogenesis or drug resistance. We employed a titration-based paradigm (quantitative high-throughput screening or qHTS), where all compounds were tested at multiple concentrations for their effect on cell viability. Concentration-response curves (CRCs) were derived directly from the primary screen, and both potency and efficacy values were used to identify compounds with robust bioactivity profiles. We screened the NIH Chemical Genomics Center (NCGC) Pharmaceutical Collection (NPC) and Mechanism Interrogation Plate (MIPE) small molecule collections of approved and investigational compounds against these cell lines; and measured metabolically active cells after 48 hours of compound treatment as a proxy for cell viability.
# Assay Submitter: Nathalia J. Martinez, National Center for Advancing Translational Sciences, National Institutes of Health, Rockville, MD, USA; email: natalia.martinez@nih.gov
# [1] Shen, M et al. Quantitative high-throughput phenotypic screening of pediatric cancer cell lines identifies multiple opportunities for drug repurposing. Oncotarget 2017 Dec 19;9(4):4758-4772. PMID 29435139.
# The cells were obtained from University of North Carolina (UNC), Pediatric Preclinical Testing Program (PPT), and Coriell Institute (CI).
# qHTS cell viability assay:
# Cells were assayed in growth media at a density of 500-1,000 cells/well. Five microliters of cells were dispensed into 1,536-well, white, solid-bottom, TC-treated plates (Greiner Bio One) using a multidrop dispenser and incubated at 37 degrees C, 5% CO2, under a humidified atmosphere for 5 hours. Twenty-three nanoliters of compounds and controls (neutral control DMSO or positive control bortezomib at final concentration of 2.3 µM) were subsequently transferred by Kalypsys pintool. For primary screens, the MIPE collection was tested at 11-point dilutions (final concentrations range from 0.78 nM to 46 µM) and the NPC collection at 8-point dilutions (final concentrations range from 0.59 nM to 46 µM). Compounds tested in follow-up screens were assayed at 11-point dilutions. Cells were incubated for 48 hours, followed by addition of 3 µL of CellTiter-Glo (Promega). After a 15 min incubation at room temperature, samples were analyzed for luminescence intensity using a ViewLux High-throughput CCD imager equipped with clear filters.
# % is scaled to controls: 0 for no effect and ±100 for the full control effect; potency is read from the fitted curve at half-maximal effect.
SMILES,"activity change, negative = cytotoxic [%]",Potency
CC1(C)CCC[C@@]2(C)[C@@H]1CC[C@@]1(C)OC(=O)C[C@H]21,5.76,–
CC(=NNC(=S)N1CCC1)c1ccccn1,–,166 nM (active)
NC1CCC(Nc2nc(Nc3ccc(C(=O)N4CCCCC4)cc3)c3ncn(-c4cccc(F)c4)c3n2)CC1 (stereo not given),-4.53,–
NC(=O)c1cnc(-c2ccc(C3(N)CCC3)cc2)c(-c2ccccc2)c1,-11.3,–
CON=C(C(=O)N[C@@H]1C(=O)N2C(C(=O)OCOC(=O)C(C)(C)C)=C(C=Cc3scnc3C)CS[C@H]12)c1csc(N)n1,-2.51,–
N#C[C@H]1C[C@H]2C[C@@H]2N1C(=O)[C@@H](N)C12CC3CC(CC(O)(C3)C1)C2,6.08,–
O=c1cc(-c2cccc3c2Sc2ccccc2S3)oc(N2CCOCC2)c1,14,–
C=C1C(=O)[C@@]23C(CC[C@@H]1[C@H]2O)[C@@]12CO[C@]3(O)[C@@H](O)[C@@H]1C(C)(C)CC[C@@H]2O (stereo not given in full),33.9,–
C[C@H](NC(=O)C(=O)Nc1ccccc1C(C)(C)C)C(=O)N[C@@H](CC(=O)O)C(=O)COc1c(F)c(F)cc(F)c1F,-1.12,–
O=C1NC(=O)C(=Cc2ccc(-c3ccc(F)cc3)o2)S1,-6.1,–
COC(=O)N[C@H](C(=O)N1CCC[C@@H]1c1ncc(-c2ccc(-c3ccc(-c4cnc([C@@H]5CCCN5C(=O)[C@@H](NC(=O)OC)C(C)C)[nH]4)cc3)cc2)[nH]1)C(C)C,-1.97,–
O=C(NOCC(O)CO)c1cc(Br)c(F)c(F)c1Nc1ccc(I)cc1F (stereo not given),-6.72,–
OC[C@H]1O[C@@H](n2cnc3c2NC=NC[C@@H]3O)C[C@H]1O,3.99,–
COc1ccc(C2CC(c3ccccc3)=NN2c2ccc(S(N)(=O)=O)cc2)cc1 (stereo not given),10.1,–
C=C1C(=O)OC(CCCCCCCC)C1C(=O)O (stereo not given),3.12,–
N#CC1(c2ccc(NC(=O)c3cccnc3NCc3ccncc3)cc2)CCCC1,9.86,–
CN(C)CCC=C1c2ccccc2COc2ccc(CC(=O)O)cc21,-21,–
O=C(NCCN1CCOCC1)c1ccc(Cl)cc1,19.7,–
C=CCc1ccc(O)c(-c2ccc(O)c(CC=C)c2)c1,-1.08,–
O=c1[nH]cnc2c1ncn2[C@H]1CC[C@@H](CO)O1,19.4,–

SMILES,"activity change, negative = cytotoxic [%]",Potency
CC[C@]1(O)C[C@@H]2CN(CCc3c([nH]c4ccccc34)[C@@](C(=O)OC)(c3cc4c(cc3OC)N(C=O)[C@@H]3C45CCN4CC=C[C@](CC)([C@H]45)[C@@H](OC(C)=O)[C@]3(O)C(=O)OC)C2)C1 (stereo not given in full),7.68,–
OC[C@@H](O)[C@H](O)[C@H](O)[C@@H](O)CO,–,inactive
COc1cccc2c1CCCC2CCCN1CCN(C2CCCCC2)CC1 (stereo not given),0.449,–
CC(=O)O[C@]1(C(C)=O)CC[C@H]2[C@@H]3C=C(Cl)C4=CC(=O)[C@@H]5C[C@@H]5[C@]4(C)[C@H]3CC[C@@]21C,-6.53,–
C[C@@H]1CCN(C(=O)CC#N)C[C@H]1N(C)c1ncnc2[nH]ccc12,4.51,–
Cc1cccc(C)c1OCC(C)N (stereo not given),-2.31,–
CN1C[C@H]2c3ccccc3Oc3ccc(Cl)cc3[C@@H]2C1,–,inactive
COC(=O)C1=CO[C@@H](O)[C@@H]2C(CO)=CC[C@@H]12,-9.55,–
c1ccc2c(-c3cnn4cc(-c5ccc(N6CCNCC6)cc5)cnc34)ccnc2c1,–,4690 nM (active)
CC(C)C[C@H](CC(=O)O)C(=O)N[C@@H](Cc1c[nH]c2ccccc12)C(=O)N[C@@H](C)c1ccccc1,-6.94,–
OC[C@H]1O[C@@H](Oc2cc(O)cc(C=Cc3ccc(O)cc3)c2)[C@H](O)[C@@H](O)[C@H]1O,1.41,–
CC(C)C(C)C=CC(C)C1CCC2C3=CC=C4CC(O)CCC4(C)C3CCC21C (stereo not given),-1.12,–
CC[C@H]1OC(=O)[C@H](C)[C@@H](O[C@H]2C[C@@](C)(OC)[C@@H](O)[C@H](C)O2)[C@H](C)[C@@H](O[C@@H]2O[C@H](C)C[C@H](N(C)C)[C@@H]2O)[C@](C)(O)C[C@@H](C)CN(C)[C@H](C)[C@@H](O)[C@]1(C)O,9.96,–
CC(C)NCC(O)COc1cccc2[nH]ccc12 (stereo not given),10.5,–
O=C1NC(=O)C(c2ccccc2)(c2ccccc2)N1,-5.84,–
CCC(=O)NC[C@H](Cc1ccc(OCCc2nc(-c3ccccc3)oc2C)cc1)NC(C)=CC(=O)c1ccc(C(F)(F)F)cc1,11,–
O=c1cc(-c2ccccc2)oc2cc(O)cc(O)c12,13.8,–
CC(C)(C)NC(=O)Nc1cccc(Nc2ncc(F)c(NC(C)(C)CO)n2)c1,11.6,–
O=C1Nc2ccc(Cl)cc2C(C#CC2CC2)(C(F)(F)F)O1 (stereo not given),0.894,–
Clc1cc(Cl)cc(CNc2ncncc2-c2ccc3c(c2)OCO3)c1,3.2,–
